# Data reported in PubChem BioAssay (Tox21).
# Results filed as inconclusive are left out. Entries that show only a call come without a potency. Unmarked numbers belong to inactive results. The source made the active and inactive calls. Unless noted, calls come from the whole dose curve; as a rule, active = well fitted curve in the direction sought with a large enough effect in the repeat runs; inconclusive = weak or mixed curves; inactive = no such curve, though single readings can be large; an effect the other way counts as inactive or inconclusive.
# How the values were obtained:
# [1] = qHTS assay to identify aromatase inhibitors - cell viability counter screen (AID 743084);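 note: cells stimulated with testosterone during compound exposure; nearly all actives have a fitted effect of over 55% in size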; note: potency is the fitted concentration of half-maximal effect
# [2] = target: Aryl hydrocarbon receptor (Homo sapiens) (UniProt P35869); assay: qHTS assay to identify small molecule that activate the aryl hydrocarbon receptor (AhR) signaling pathway (AID 743085); note: nearly all actives have a fitted effect of over 15% in size; note: potency is the fitted concentration of half-maximal effect;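 for activation: HG2L7.5c1 human HepG2 liver cells with stably integrated DRE-driven firefly reporter; series mostly up to about 70 µM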
# Aryl hydrocarbon receptor (Homo sapiens), sequence (P35869 whole entry, looked up): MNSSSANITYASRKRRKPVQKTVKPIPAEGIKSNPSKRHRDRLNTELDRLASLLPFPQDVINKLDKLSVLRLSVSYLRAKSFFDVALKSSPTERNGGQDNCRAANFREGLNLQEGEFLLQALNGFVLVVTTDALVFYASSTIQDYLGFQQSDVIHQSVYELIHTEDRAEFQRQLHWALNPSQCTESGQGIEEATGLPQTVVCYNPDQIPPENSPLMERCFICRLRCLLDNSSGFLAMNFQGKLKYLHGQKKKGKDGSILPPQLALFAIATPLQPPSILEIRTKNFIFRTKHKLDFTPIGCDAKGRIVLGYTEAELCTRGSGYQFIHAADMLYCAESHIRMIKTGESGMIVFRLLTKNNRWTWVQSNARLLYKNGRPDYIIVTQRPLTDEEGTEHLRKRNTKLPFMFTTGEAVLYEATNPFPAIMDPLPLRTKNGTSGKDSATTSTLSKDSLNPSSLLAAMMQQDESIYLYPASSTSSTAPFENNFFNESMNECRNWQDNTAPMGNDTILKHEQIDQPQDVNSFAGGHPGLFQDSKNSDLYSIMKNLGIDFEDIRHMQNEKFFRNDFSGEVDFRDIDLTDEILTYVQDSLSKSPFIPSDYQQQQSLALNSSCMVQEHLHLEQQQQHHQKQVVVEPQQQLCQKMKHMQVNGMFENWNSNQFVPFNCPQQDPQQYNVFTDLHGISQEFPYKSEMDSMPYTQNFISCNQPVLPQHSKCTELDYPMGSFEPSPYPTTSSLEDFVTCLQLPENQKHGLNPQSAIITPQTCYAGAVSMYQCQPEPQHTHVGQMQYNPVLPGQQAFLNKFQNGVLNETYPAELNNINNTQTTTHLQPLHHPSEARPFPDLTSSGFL
# Procedure, shortened: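 Luminescence (ONE-Glo) from a dioxin-responsive-element luciferase reporter in HG2L7.5c1 HepG2 cells after 24 hr compound exposure at 37C; viability measured by CellTiter-Fluor fluorescence beforehand.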
# [3] = qHTS assay to identify small molecule that activate the aryl hydrocarbon receptor (AhR) signaling pathway - cell viability counter screen (AID 743086); note: nearly all actives have a fitted effect of over 45% in size; note: potency is the fitted concentration of half-maximal effect
# Procedure, shortened: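 HepG2-AhR-luc (HG2L7.5c1) cells, 4000/well, treated 24 h at 37 C with compound; viability measured as CellTiter-Fluor fluorescence after 30 min in the same wells as the luciferase read.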
# [4] = target: Peroxisome proliferator-activated receptor gamma (Homo sapiens) (UniProt P37231); assay: qHTS assay to identify small molecule agonists of the peroxisome proliferator-activated receptor gamma (PPARg) signaling pathway (AID 743094; active = well fitted activation curve with a large enough effect in the signal ratio in the repeat runs, not every such curve was filed as active; the % refers to the signal ratio; note: potency is the fitted concentration of half-maximal effect)
# Peroxisome proliferator-activated receptor gamma (Homo sapiens), sequence (P37231 whole entry, looked up): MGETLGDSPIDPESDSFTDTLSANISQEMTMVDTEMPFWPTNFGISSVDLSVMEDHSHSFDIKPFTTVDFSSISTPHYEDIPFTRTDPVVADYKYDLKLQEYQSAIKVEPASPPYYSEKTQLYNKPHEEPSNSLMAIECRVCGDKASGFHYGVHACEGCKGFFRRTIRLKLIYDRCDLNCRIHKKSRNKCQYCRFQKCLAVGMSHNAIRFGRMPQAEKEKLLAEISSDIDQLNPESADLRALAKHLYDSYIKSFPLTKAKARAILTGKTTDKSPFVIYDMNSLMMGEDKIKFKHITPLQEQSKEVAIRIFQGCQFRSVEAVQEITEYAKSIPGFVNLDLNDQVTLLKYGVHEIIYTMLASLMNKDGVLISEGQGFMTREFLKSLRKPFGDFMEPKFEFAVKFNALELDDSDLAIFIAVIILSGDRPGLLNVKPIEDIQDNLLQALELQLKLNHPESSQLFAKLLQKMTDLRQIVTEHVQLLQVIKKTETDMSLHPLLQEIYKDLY
# Procedure, shortened: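 HEK293H PPARg-bla cells, 5 h settle at 37C/5% CO2; compound (DMSO) 17 h, 37C; B/G FRET substrate 1 h RT; fluorescence intensity read-out. qHTS format.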
# [5] = target: Peroxisome proliferator-activated receptor gamma (Homo sapiens) (UniProt P37231); assay: qHTS assay to identify small molecule antagonists of the peroxisome proliferator-activated receptor gamma (PPARg) signaling pathway (AID 743191; calls by dose curve; note: nearly all actives have a fitted effect of over 30% in size; note: potency is the fitted concentration of half-maximal effect)
# Procedure, shortened: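 GeneBLAzer PPARg UAS-bla HEK293H cells, 5 h post-plating, exposed to compounds 17 h at 37C. LiveBLAzer B/G FRET substrate added for 1 h at room temperature; beta-lactamase reporter read by fluorescence intensity.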
# [6] = qHTS assay for small molecule agonists of the antioxidant response element (ARE) signaling pathway - cell viability counter screen (AID 743203; calls by dose curve; note: nearly all actives have a fitted effect of over 55% in size; note: potency is the fitted concentration of half-maximal effect)
# Procedure, shortened: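 Luminescence read-out (CellTiter-Glo, 30 min at room temperature) measured cell viability in the same wells as the ARE beta-lactamase reporter. HepG2 ARE-bla cells were treated with compounds for 16 hrs at 37C/5% CO2.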
# [7] = qHTS assay for small molecule activators of the heat shock response signaling pathway - cell viability counter screen (AID 743209); note: nearly all actives have a fitted effect of over 50% in size
# Procedure, shortened: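 HSE-bla HeLa; 1500 cells/well; overnight 37 C, 5% CO2; compound 5 h 37 C; LiveBLAzer B/G substrate 2.5 h RT; CellTiter-Glo 30 min RT; luminescence.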
# [8] = qHTS assay to identify small molecule antagonists of the peroxisome proliferator-activated receptor gamma (PPARg) signaling pathway - cell viability counter screen (AID 743194); note: nearly all actives have a fitted effect of over 55% in size; note: potency is the fitted concentration of half-maximal effect
# Procedure, shortened: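 Cytotoxicity counter screen in PPARg-bla HEK293H cells, same wells as reporter assay. Compounds plus 50 nM rosiglitazone (final) for 17 h at 37 C, then viability read by CellTiter-Glo luminescence.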
# [9] = qHTS assay for small molecule agonists of the antioxidant response element (ARE) signaling pathway (AID 743202; active = well fitted activation curve with a large enough effect in the signal ratio in the repeat runs, not every such curve was filed as active; the % refers to the signal ratio; note: potency is the fitted concentration of half-maximal effect)
# Procedure, shortened: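 HepG2 ARE-bla cells; 16 h treatment at 37 C; FRET-based beta-lactamase fluorescence read after 2 h substrate incubation at room temperature.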
# [10] = qHTS assay for small molecule activators of the heat shock response signaling pathway (AID 743210; active = well fitted activation curve with a large enough effect in the signal ratio in the repeat runs, with a control signal flat, not every such curve was filed as active; the % refers to the signal ratio;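 note: HeLa cells with beta-lactamase reporter driven by heat shock elements; series mostly up to about 63 µM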)
# Procedure, shortened: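 Following overnight attachment, HSE-bla HeLa cells received test compounds for 5 h at 37 C; beta-lactamase activity was then detected via FRET substrate fluorescence.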
Structure (SMILES),Potency [1],Potency [2],Potency [3],Potency [4],Potency [5],Potency [6],Potency [7],Potency [8],Potency [9],Potency [10]
CC1CC(O)CC(C)(C)C1 (configuration not stated),inactive,inactive,inactive,inactive,inactive,inactive,inactive,,,
O=C(CCCCCCCCC#CI)Oc1ccccc1,inactive,inactive,inactive,inactive,,inactive,inactive,inactive,inactive,inactive
CCCCCCCCCCCCCCCCBr,inactive,inactive,inactive,inactive,inactive,inactive,inactive,,inactive,inactive
CCOC(=O)/C=C/C(=O)O,inactive,inactive,inactive,inactive,,inactive,inactive,inactive,9.69 µM (active),inactive
CN(C)C(=O)Nc1ccc(Oc2ccc(Cl)cc2)cc1,inactive,inactive,inactive,inactive,,inactive,inactive,inactive,19.3 µM (active),inactive
Nc1nccs1,inactive,inactive,inactive,inactive,,inactive,inactive,inactive,inactive,
CCC(C(=O)OCCOCCN(CC)CC)c1ccccc1 (configuration not stated),inactive,inactive,inactive,inactive,,inactive,inactive,inactive,inactive,inactive
C[Si](NC1CCCCC1)(NC1CCCCC1)NC1CCCCC1,inactive,inactive,inactive,inactive,inactive,inactive,inactive,inactive,,inactive
CCCCCCCCCOC(C)=O,inactive,inactive,inactive,inactive,inactive,inactive,inactive,,inactive,inactive
C1COCO1,inactive,inactive,inactive,inactive,inactive,inactive,inactive,,inactive,inactive
CC(CCO)CCc1ccccc1 (configuration not stated),inactive,inactive,inactive,inactive,inactive,inactive,inactive,,,
CCCCCCCC/C=C\CCCCCCCC(=O)OC,inactive,inactive,inactive,inactive,inactive,inactive,inactive,,inactive,inactive
CC1=C(C=O)C(C)(C)CCC1,inactive,inactive,inactive,inactive,inactive,inactive,inactive,inactive,,inactive
CC[C@@H]([C@H](C)O)n1ncn(-c2ccc(N3CCN(c4ccc(OC[C@@H]5CO[C@@](Cn6cncn6)(c6ccc(F)cc6F)C5)cc4)CC3)cc2)c1=O,inactive,inactive,inactive,inactive,,inactive,inactive,29.8 µM (active),10.6 µM (active),
COC(=O)CC(=O)C(C)(C)C,inactive,inactive,inactive,inactive,inactive,inactive,inactive,,,inactive
O=[N+]([O-])c1cccc(S(=O)(=O)NCCNS(=O)(=O)c2cccc([N+](=O)[O-])c2)c1,inactive,inactive,inactive,inactive,inactive,inactive,inactive,,,inactive
OCCSc1ccccc1,inactive,inactive,inactive,inactive,inactive,inactive,inactive,,inactive,inactive
C[Si]1(C)O[Si](C)(C)O[Si](C)(C)O1,inactive,inactive,inactive,inactive,inactive,inactive,inactive,inactive,,inactive
C=CC(=O)NCOCC(C)C,inactive,inactive,inactive,inactive,inactive,inactive,inactive,inactive,,inactive

Structure (SMILES),Potency [1],Potency [2],Potency [3],Potency [4],Potency [5],Potency [6],Potency [7],Potency [8],Potency [9],Potency [10]
CCCOC(=O)c1ccc(C(=O)OCCC)nc1,inactive,inactive,inactive,inactive,inactive,inactive,inactive,,inactive,inactive
O=S(=O)(c1ccccc1)c1ccc(Cl)cc1,inactive,inactive,inactive,inactive,inactive,inactive,inactive,,,
COC(=O)[C@@H]1CC2=CC(=O)CC[C@]2(C)[C@@]23O[C@@H]2C[C@@]2(C)[C@@H](CC[C@@]24CCC(=O)O4)[C@H]13,inactive,inactive,inactive,inactive,,inactive,inactive,inactive,inactive,inactive
CCCCCCCCCCCC[N+](C)(C)CC(=O)[O-],inactive,inactive,inactive,inactive,inactive,,inactive,inactive,,inactive
CCC(C)(O)CCC=C(C)C (configuration not stated),inactive,inactive,inactive,inactive,inactive,inactive,inactive,,inactive,inactive
NC(=O)Nc1ccc(Cl)cc1,inactive,inactive,inactive,inactive,inactive,inactive,inactive,,inactive,
Cc1ccccc1N1C(=O)c2cc(S(N)(=O)=O)c(Cl)cc2NC1C (configuration not stated),inactive,inactive,inactive,inactive,,inactive,inactive,inactive,inactive,inactive
OCC1CC=CCC1 (configuration not stated),inactive,inactive,inactive,inactive,,inactive,inactive,inactive,inactive,inactive
CC(Cl)C(Cl)Cl (configuration not stated),inactive,inactive,inactive,inactive,,inactive,inactive,inactive,inactive,inactive
Nc1ccc(S(=O)(=O)O)c(N)c1,inactive,inactive,inactive,inactive,inactive,inactive,inactive,,inactive,
CO[Si](C)(OC)OC,inactive,inactive,inactive,inactive,,inactive,,inactive,inactive,inactive
NCC1CCCC(CN)C1 (configuration not stated),inactive,inactive,inactive,inactive,,inactive,inactive,inactive,inactive,inactive
CCCc1c(OCCCOc2ccc(OCC(=O)O)cc2)ccc(C(C)=O)c1O,inactive,inactive,inactive,0.275 µM (active),,inactive,inactive,inactive,inactive,inactive
Cc1nccn1-c1ccc(Sc2cccc(C3(C(N)=O)CCOCC3)c2)cc1,inactive,inactive,inactive,,inactive,inactive,inactive,,,inactive
CNC(=O)N(c1ccccc1)c1ccccc1,inactive,inactive,inactive,inactive,,inactive,inactive,,,inactive
CC1=CC(O)CC(C)(C)C1 (configuration not stated),inactive,inactive,inactive,inactive,,inactive,inactive,,inactive,inactive
CC(=O)OCC(=O)[C@H]1CC[C@H]2[C@@H]3CCC4=CC(=O)CC[C@]4(C)[C@H]3CC[C@]12C,inactive,inactive,inactive,inactive,,inactive,inactive,inactive,,inactive
C[N+]1(C)CCC(=C(c2ccccc2)c2ccccc2)CC1,inactive,inactive,inactive,,,inactive,inactive,inactive,,
CCCCN(CCCC)C(=S)SSC(=S)N(CCCC)CCCC,inactive,inactive,inactive,,24.3 µM (active),inactive,inactive,inactive,,

Structure (SMILES),Potency [1],Potency [2],Potency [3],Potency [4],Potency [5],Potency [6],Potency [7],Potency [8],Potency [9],Potency [10]
CC1CC(=O)NN=C1c1ccc(NCC(C)(C)NCC(O)COc2cc(Cl)ccc2C#N)cc1 (configuration not stated),inactive,6.68 µM (active),inactive,,,inactive,inactive,inactive,inactive,inactive
COc1cc2c(cc1OC)-c1cc(=Nc3c(C)cc(C)cc3C)n(C)c(=O)n1CC2,26.6 µM (active),1.33 µM (active),29.8 µM (active),,13.3 µM (active),,inactive,,,
Cc1cc(O)c(C(C)C)cc1Cl,inactive,inactive,inactive,,,inactive,inactive,inactive,inactive,inactive
CC(C)(CCl)c1ccccc1,inactive,inactive,inactive,,,inactive,inactive,inactive,inactive,
Cc1ccc(/C=N/n2c(-c3ccccc3)csc2=S)cc1,inactive,10.6 µM (active),inactive,,13.3 µM (active),inactive,,inactive,,
CC(C)(C)C(=O)C(Oc1ccc(Cl)cc1)n1ccnc1 (configuration not stated),inactive,23.7 µM (active),inactive,,,inactive,inactive,inactive,inactive,
Cc1oc(C)c(C(=O)Nc2ccccc2)c1C,inactive,24.3 µM (active),inactive,,24.5 µM (active),inactive,inactive,,,inactive
C[N+](C)(C)CCOC(N)=O,inactive,inactive,inactive,,,inactive,inactive,inactive,inactive,inactive
Cc1cc(OI)c(C(C)C)cc1-c1cc(C(C)C)c(OI)cc1C,inactive,inactive,inactive,,,inactive,inactive,,inactive,
CC#N,inactive,inactive,inactive,,,inactive,inactive,inactive,inactive,
CCC(C)(C)C1CCC(O)CC1 (configuration not stated),inactive,inactive,inactive,inactive,,inactive,inactive,,inactive,inactive
CC(=O)Oc1ccc(C(=C2CCCCC2)c2ccc(OC(C)=O)cc2)cc1,inactive,inactive,inactive,,,inactive,inactive,inactive,29.8 µM (active),
CCn1nc(C)c2c1C(=O)NCC(c1ccc(O)cc1)=N2,inactive,24.3 µM (active),inactive,inactive,,inactive,inactive,,,inactive
CCC(=O)Oc1ccc(/C(CC)=C(\CC)c2ccc(OC(=O)CC)cc2)cc1,inactive,inactive,inactive,inactive,,inactive,,,,
Cc1cc2nc3ccc(=[N+](C)C)cc-3sc2cc1N,26.6 µM (active),4.22 µM (active),9.44 µM (active),inactive,,11.9 µM (active),inactive,,2.11 µM (active),
CCCCCCCCCCCC(=O)[O][Sn]([CH2]CCC)([CH2]CCC)[O]C(=O)CCCCCCCCCCC,inactive,inactive,inactive,inactive,,,,,2.11 µM (active),
O=C(O)C(Cc1cc(I)c(O)c(I)c1)c1ccccc1 (configuration not stated),inactive,inactive,inactive,,37.6 µM (active),inactive,inactive,inactive,inactive,inactive
CSc1ccc(Oc2ccc(S(N)(=O)=O)cc2CN(C)C)cc1C,inactive,inactive,inactive,inactive,,inactive,inactive,inactive,,inactive
